Results taken from PubChem BioAssay (NCI).
Values joined by “and” are separate entries in the source; they are usually repeats but may differ in a detail not shown here. Equal values may be shown once. About 83,000 compounds went through this panel and 20% of them were active in at least one assay; those are over-represented in the sample as a whole.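 A percent growth of 40 corresponds to 60% growth inhibition; 0 means no net growth; -100 means all cells died. Active threshold: below 10.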 Active and inactive are the calls of the source.

What was measured:
Assay in all cases: NCI-60 one-dose screen, 48 h (100 = growth as untreated, 0 = no growth, -100 = all killed)
Conditions in all cases: 10 µM unless noted
HCT-15 colon = tested on: HCT-15 colon
HT29 colon = tested on: HT29 colon
SNB-19 CNS = tested on: SNB-19 CNS
U251 CNS = tested on: U251 CNS
PC-3 prostate = tested on: PC-3 prostate
SK-MEL-5 melanoma = tested on: SK-MEL-5 melanoma
UACC-62 melanoma = tested on: UACC-62 melanoma
LOX IMVI melanoma = tested on: LOX IMVI melanoma
SK-MEL-28 melanoma = tested on: SK-MEL-28 melanoma
SK-MEL-2 melanoma = tested on: SK-MEL-2 melanoma
EKVX NSCLC = tested on: EKVX NSCLC
SN12C renal = tested on: SN12C renal
TK-10 renal = tested on: TK-10 renal
ACHN renal = tested on: ACHN renal
CCRF-CEM leukemia = tested on: CCRF-CEM leukemia
MOLT-4 leukemia = tested on: MOLT-4 leukemia
UO-31 renal = tested on: UO-31 renal
A498 renal = tested on: A498 renal
SNB-75 CNS = tested on: SNB-75 CNS
CAKI-1 renal = tested on: CAKI-1 renal

Measured: growth

Nc1ccccc1SC1CC(=O)N(c2ccc(I)cc2)C1=O (stereo not drawn)
inactive: HCT-15 colon 88.5% | HT29 colon 93.3% | SNB-19 CNS 96% | U251 CNS 88.4% | PC-3 prostate 94.2% | SK-MEL-5 melanoma 87.9% | UACC-62 melanoma 82.7% | LOX IMVI melanoma 76.4% | SK-MEL-28 melanoma 90.8% | SK-MEL-2 melanoma 86.9% | EKVX NSCLC 90.6% | SN12C renal 91.8% | TK-10 renal 106% | ACHN renal 86% | CCRF-CEM leukemia 89.7% | MOLT-4 leukemia 81.5%

COc1ccc(-n2[nH]c3c(cnc4ccccc43)c2=O)cc1
inactive: HCT-15 colon 96.1% and 91.4% | HT29 colon 95.1% and 93.4% | SNB-19 CNS 103% | U251 CNS 107% | PC-3 prostate 91.3% and 97.4% | SK-MEL-5 melanoma 100% and 98.7% | UACC-62 melanoma 95.9% and 87.9% | LOX IMVI melanoma 88% and 105% | SK-MEL-2 melanoma 79.5% and 111% | EKVX NSCLC 89% | SN12C renal 85% and 95% | UO-31 renal 70.7% | TK-10 renal 90% and 93.4% | ACHN renal 95.9% and 107% | A498 renal 93.7% and 91.9% | CCRF-CEM leukemia 101% | MOLT-4 leukemia 108% and 99.9%

NCCCCCC(=O)O
inactive: HCT-15 colon 103% [middle of 4 runs] | HT29 colon 100% [middle of 4 runs] | SNB-75 CNS 93.6% [middle of 4 runs] | SNB-19 CNS 103% [middle of 4 runs] | U251 CNS 107% and 104% and 91.4% | PC-3 prostate 106% [middle of 4 runs] | SK-MEL-5 melanoma 108% and 109% and 110% | UACC-62 melanoma 112% [middle of 4 runs] | LOX IMVI melanoma 100% [middle of 4 runs] | SK-MEL-2 melanoma 110% [middle of 4 runs] | EKVX NSCLC 109% [middle of 4 runs] | SN12C renal 107% [middle of 4 runs] | TK-10 renal 115% and 104% and 98.9% | ACHN renal 103% [middle of 4 runs] | CAKI-1 renal 94% [middle of 4 runs] | CCRF-CEM leukemia 101% and 90.4% and 108% | MOLT-4 leukemia 105% and 88.6% and 108%

OCc1ccccc1F
inactive: HCT-15 colon 15% | HT29 colon 31.3% | SNB-19 CNS 103% | U251 CNS 80.5% | PC-3 prostate 71.9% | SK-MEL-5 melanoma 95.7% | UACC-62 melanoma 84% | LOX IMVI melanoma 75.8% | SK-MEL-28 melanoma 103% | SK-MEL-2 melanoma 26.3% | EKVX NSCLC 110% | SN12C renal 84.5% | TK-10 renal 107% | CAKI-1 renal 18.7% | A498 renal 98.5% | CCRF-CEM leukemia 83.9% | MOLT-4 leukemia 91.8%
active: ACHN renal 6.49%

CCOCCC(=O)O
inactive: HCT-15 colon 108% | HT29 colon 104% | SNB-19 CNS 109% | U251 CNS 106% | PC-3 prostate 91.7% | SK-MEL-5 melanoma 96.1% | UACC-62 melanoma 102% | LOX IMVI melanoma 102% | SK-MEL-28 melanoma 109% | SK-MEL-2 melanoma 109% | EKVX NSCLC 98.8% | SN12C renal 103% | UO-31 renal 102% | TK-10 renal 103% | ACHN renal 110% | CAKI-1 renal 102% | A498 renal 80.1% | CCRF-CEM leukemia 98.9% | MOLT-4 leukemia 116%

CC1CCC(=O)N1c1ccc(N)cc1 (stereo not drawn)
inactive: HCT-15 colon 108% | HT29 colon 96.6% | SNB-19 CNS 97.8% | U251 CNS 97.3% | PC-3 prostate 94.4% | SK-MEL-5 melanoma 98.9% | UACC-62 melanoma 100% | LOX IMVI melanoma 95.1% | SK-MEL-28 melanoma 107% | SK-MEL-2 melanoma 99.7% | EKVX NSCLC 104% | SN12C renal 106% | TK-10 renal 94.8% | ACHN renal 104% | A498 renal 98.4% | CCRF-CEM leukemia 107% | MOLT-4 leukemia 105%

O=S(=O)(O)c1ccc2cc(O)ccc2c1
inactive: HCT-15 colon 112% | HT29 colon 103% | SNB-19 CNS 109% | U251 CNS 98.7% | PC-3 prostate 94.7% | SK-MEL-5 melanoma 96.8% | UACC-62 melanoma 99.7% | LOX IMVI melanoma 104% | SK-MEL-28 melanoma 117% | SK-MEL-2 melanoma 106% | EKVX NSCLC 106% | SN12C renal 105% | UO-31 renal 95.1% | ACHN renal 106% | A498 renal 78.8% | CCRF-CEM leukemia 109% | MOLT-4 leukemia 103%

CC(=O)Nc1ccc(OC(C)=O)cc1
6.69% (active) and 106% (inactive): CCRF-CEM leukemia
inactive: HCT-15 colon 13.5% and 102% | SNB-75 CNS 37.6% and 94.3% | SNB-19 CNS 35.2% and 111% | U251 CNS 11.7% and 102% | PC-3 prostate 11.5% and 92.8% | SK-MEL-5 melanoma 92.8% | UACC-62 melanoma 18.5% and 108% | EKVX NSCLC 49.5% and 99.5% | SN12C renal 20.2% and 102% | TK-10 renal 42% and 99.1% | ACHN renal 26.8% and 110% | CAKI-1 renal 17.8% and 98.8% | MOLT-4 leukemia 15.2% and 117%
-40.5% (active) and 65.6% (inactive): A498 renal
-0.769% (active) and 105% (inactive): HT29 colon
-24% (active) and 100% (inactive): LOX IMVI melanoma
-16.6% (active) and 111% (inactive): SK-MEL-2 melanoma

CS(=O)(=O)OCC1NC(=O)C(COS(C)(=O)=O)NC1=O (stereo not drawn)
inactive: HCT-15 colon 91.8% and 88.4% | HT29 colon 85.6% and 81.3% | SNB-19 CNS 105% and 110% | U251 CNS 95.9% and 93.9% | PC-3 prostate 88.3% and 82.6% | SK-MEL-5 melanoma 96.5% and 103% | UACC-62 melanoma 101% and 102% | LOX IMVI melanoma 94.1% and 90.5% | SK-MEL-28 melanoma 115% and 112% | SK-MEL-2 melanoma 75.4% and 89.1% | EKVX NSCLC 98.9% and 89.2% | SN12C renal 108% and 111% | UO-31 renal 91.7% and 94.1% | TK-10 renal 130% and 138% | ACHN renal 93.7% and 85.9% | CAKI-1 renal 97% and 91.3% | A498 renal 104% and 154% | CCRF-CEM leukemia 82.4% and 74.2% | MOLT-4 leukemia 91.6% and 69%

N=C(N)N1CCc2ccccc2C1
inactive: HCT-15 colon 109% and 103% | HT29 colon 102% and 105% | SNB-19 CNS 99.9% and 103% | U251 CNS 89.2% and 98.4% | PC-3 prostate 89.3% and 128% | SK-MEL-5 melanoma 102% and 111% | UACC-62 melanoma 99.3% and 99% | LOX IMVI melanoma 84.3% and 113% | SK-MEL-28 melanoma 109% | SK-MEL-2 melanoma 128% | EKVX NSCLC 66% and 97% | SN12C renal 90.8% and 99.6% | UO-31 renal 82.8% and 86.8% | TK-10 renal 106% and 110% | ACHN renal 101% | CAKI-1 renal 74.5% and 101% | A498 renal 58.3% | CCRF-CEM leukemia 91.9% | MOLT-4 leukemia 88.3% and 106%

S=c1nn[nH]n1C1CCCCC1
inactive: HCT-15 colon 115% | HT29 colon 116% | SNB-19 CNS 111% | U251 CNS 102% | PC-3 prostate 101% | SK-MEL-5 melanoma 105% | UACC-62 melanoma 113% | LOX IMVI melanoma 111% | SK-MEL-28 melanoma 117% | SK-MEL-2 melanoma 129% | EKVX NSCLC 106% | SN12C renal 105% | UO-31 renal 100% | TK-10 renal 118% | ACHN renal 109% | A498 renal 87.5% | CCRF-CEM leukemia 93.9% | MOLT-4 leukemia 115%

CCC(C)NC(=O)c1ccccc1C (stereo not drawn)
inactive: HCT-15 colon 96.3% | HT29 colon 97.4% | SNB-19 CNS 97.9% | U251 CNS 102% | PC-3 prostate 101% | SK-MEL-5 melanoma 91% | UACC-62 melanoma 100% | LOX IMVI melanoma 95.7% | SK-MEL-28 melanoma 94.3% | SK-MEL-2 melanoma 104% | EKVX NSCLC 91.2% | SN12C renal 96.5% | UO-31 renal 94.2% | ACHN renal 95.4% | CAKI-1 renal 95.3% | A498 renal 89.2% | CCRF-CEM leukemia 103% | MOLT-4 leukemia 114%

N#Cc1c[nH]n2ccnc12
inactive: HCT-15 colon 104% | HT29 colon 91.2% | SNB-19 CNS 108% | U251 CNS 92.4% | PC-3 prostate 97.9% | SK-MEL-5 melanoma 115% | UACC-62 melanoma 106% | LOX IMVI melanoma 96.1% | SK-MEL-28 melanoma 107% | SK-MEL-2 melanoma 105% | EKVX NSCLC 90.3% | SN12C renal 99.8% | UO-31 renal 94.7% | TK-10 renal 103% | ACHN renal 112% | CAKI-1 renal 104% | A498 renal 117% | CCRF-CEM leukemia 109% | MOLT-4 leukemia 109%

O=[N+]([O-])c1ccc(NC(c2ccccc2)c2ccc3cccnc3c2O)cc1 (stereo not drawn)
inactive: HCT-15 colon 32.5% | HT29 colon 26% | SNB-19 CNS 21.2% | U251 CNS 12.3% | PC-3 prostate 30.3% | SK-MEL-2 melanoma 36.3% | EKVX NSCLC 19.9% | SN12C renal 14.8% | TK-10 renal 42.7% | ACHN renal 15.8% | A498 renal 55.8% | CCRF-CEM leukemia 10.2%
active: SK-MEL-5 melanoma -1.02% | UACC-62 melanoma -4.08% | LOX IMVI melanoma 9.64% | UO-31 renal -2.13% | CAKI-1 renal 2.88% | MOLT-4 leukemia 9.81%

Cc1cc(Cl)nc(Nc2ccccc2)n1
inactive: HCT-15 colon 97.4% | HT29 colon 104% | SNB-19 CNS 103% | U251 CNS 98.7% | PC-3 prostate 96.8% | SK-MEL-5 melanoma 97.2% | UACC-62 melanoma 90.2% | LOX IMVI melanoma 97% | SK-MEL-28 melanoma 109% | SK-MEL-2 melanoma 106% | EKVX NSCLC 93.8% | SN12C renal 96.1% | TK-10 renal 94.4% | ACHN renal 98.9% | CAKI-1 renal 78.7% | A498 renal 93.3% | CCRF-CEM leukemia 99.3% | MOLT-4 leukemia 94.8%
